Measurements taken from PubChem BioAssay AID1159580 (chemical genetic matrix, 2015).
Out of some 5,500 compounds screened, about 2,000 (36%) were called active. Another 18% or so got no clear call; they are omitted. Cut-off read from the data, not from the text of the source: active = normalized growth mostly below about 0.91 (no sharp cut-off); inconclusive = no clear call, values can overlap the other calls; inactive = mostly above about 0.92. This is one part of the list.

Assay: chemical genetic growth profiling, strain panel (AID 1159580);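 note: tested at 20 µM; growth read once vehicle control cultures reached saturation at 30 °C; 1 = growth at the plate median or of vehicle wells; lower values mean less growth of the strain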
Details: S. cerevisiae deletion strains, growth OD

Measured: normalized growth

O=S(=O)(c1cccc2c(Cl)cccc12)N1CCCNCC1
inactive: locus YAL040C, strain CLN3, hits give low values 0.99 | locus YDR363W, strain ESC2, hits give low values 1 | locus YER002W, strain NOP16, hits give low values 0.988 | locus YGR078C, strain PAC10, hits give low values 0.986 | locus YMR263W, strain SAP30, hits give low values 1 | locus YNL128W, strain TEP1, hits give low values 1.01 | locus YNL175C, strain NOP13, hits give low values 1.03 | locus YNL197C, strain WHI3, hits give low values 1.03 | locus YNL224C, strain SQS1, hits give low values 1.01 | locus YOR083W, strain WHI5 (second series), hits give low values 1.02 | locus YPL241C, strain CIN2, hits give low values 1
